# Test results reported in PubChem BioAssay (NCI).
# About 83,000 compounds went through this panel and 20% of them were active in at least one assay; those are over-represented in the sample as a whole.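 The endpoint reported here, percent growth, reads 100 for growth as untreated, 0 for no net growth and -100 for all cells dead.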 Unmarked numbers belong to inactive results. Activity calls are given as the source filed them. Rule for the calls: active = growth percent below 10; inactive = the rest.
# Columns and labels:
# Assay in all cases: NCI-60 one-dose screen, 48 h (100 = growth as untreated, 0 = no growth, -100 = all killed)
# Conditions in all cases: 10 µM unless noted
# SR leukemia = test system: SR leukemia
# RPMI-8226 leukemia = test system: RPMI-8226 leukemia
# OVCAR-8 ovarian = test system: OVCAR-8 ovarian
# OVCAR-5 ovarian = test system: OVCAR-5 ovarian
# OVCAR-4 ovarian = test system: OVCAR-4 ovarian
# SK-OV-3 ovarian = test system: SK-OV-3 ovarian
# IGROV1 ovarian = test system: IGROV1 ovarian
# OVCAR-3 ovarian = test system: OVCAR-3 ovarian
# HS 578T breast = test system: HS 578T breast
# NCI/ADR-RES ovarian = test system: NCI/ADR-RES ovarian
# T-47D breast = test system: T-47D breast
# BT-549 breast = test system: BT-549 breast
# MDA-MB-435 melanoma = test system: MDA-MB-435 melanoma
# SW-620 colon = test system: SW-620 colon
# MCF7 breast = test system: MCF7 breast
# HCT-116 colon = test system: HCT-116 colon
# HCC-2998 colon = test system: HCC-2998 colon
# KM12 colon = test system: KM12 colon
Compound,growth (SR leukemia),growth (RPMI-8226 leukemia),growth (OVCAR-8 ovarian),growth (OVCAR-5 ovarian),growth (OVCAR-4 ovarian),growth (SK-OV-3 ovarian),growth (IGROV1 ovarian),growth (OVCAR-3 ovarian),growth (HS 578T breast),growth (NCI/ADR-RES ovarian),growth (T-47D breast),growth (BT-549 breast),growth (MDA-MB-435 melanoma),growth (SW-620 colon),growth (MCF7 breast),growth (HCT-116 colon),growth (HCC-2998 colon),growth (KM12 colon)
Cc1nc(Nc2ccc(S(=O)(=O)Nc3cc(C)on3)cc2)c2ccccc2n1,111%,111%,104%,101%,105%,93%,96.9%,103%,108%,107%,89.1%,120%,101%,109%,91.9%,109%,107%,103%
COc1ccc(/C(C)=C(\c2ccc(Cl)cc2)c2ccc(OCCN(C)C)cc2)cc1F,-32% (active),-29.2% (active),65.5%,78%,56.1%,92.9%,47.6%,64.7%,64.3%,78.9%,77.3%,87.7%,51.5%,54.8%,31.8%,43.6%,25.4%,34.2%
CCN(CC)CCCNC(=O)c1ccc(N)cc1,86.6%,105%,106%,97.1%,114%,112%,100%,111%,99.2%,102%,102%,102%,108%,97.8%,95.1%,94.8%,126%,107%
CCN(CC)CCCC(C)NCc1ccccc1 (configuration not stated),111%,107%,93.7%,97.6%,105%,118%,95.6%,104%,115%,106%,105%,85.2%,100%,105%,93.8%,90.8%,99.5%,96.9%
CNC1(C#N)CCN(Cc2ccccc2)CC1,132%,110%,113%,100%,103%,99.4%,101%,99.9%,104%,103%,5.3% (active),203%,95.4%,105%,102%,106%,106%,103%
c1ccc(-c2oc3ccccc3c2-c2ccccc2)cc1,57.3%,107%,102%,105%,96.7%,101%,87.8%,100%,110%,110%,75.7%,106%,99.5%,105%,115%,98.5%,111%,104%
CN(C)CCN1C(=O)c2cccc3c(-c4ccc(-c5nc6c7ccccc7c7ccccc7c6[nH]5)cc4)ccc(c23)C1=O,38.6%,54.9%,52%,123%,-2.99% (active),109%,96.3%,117%,117%,88.1%,86.7%,104%,114%,86%,36.2%,65.1%,104%,75.8%
CN(C)CCOC(=O)Nc1ccc(Cl)cc1,101%,94.3%,97.5%,109%,117%,96.9%,103%,106%,94.7%,104%,101%,82%,112%,104%,94.4%,86.8%,102%,104%
CCNCCNc1cc(-c2ccc(F)cc2)c(C#N)c2nc3ccccc3n12,-23% (active),36.4%,42.2%,89.9%,31%,94.5%,60.4%,0.676% (active),64.2%,55.4%,21.3%,70.9%,-62.7% (active),10.8%,35.4%,24.5%,53.5%,66.4%
